# Marburg entry inh = blocks Marburg virus binding to or entry into cells; 1.8% of 300,000 active; AID 540276; Potency, µM (doses to about 37.8 µM), most hits filed as inhibitors; Marburg virus pseudotyped entry inhibition, cell reporter; calls by dose curve; tested in HEK293 cells
# Shiga toxin inh = inhibitors of Shiga toxin in Vero cells. Vero cells, Shiga toxin protein synthesis inhibition reporter. inhibition, % at 38.7 µM. 9.2% of 290,000 active. AID 2315; in the data active = inhibition mostly above about 28%, no sharp cut-off; inactive = mostly below about 43%
# CHX counter = counter-screen hit for Shiga toxin inhibitors, cycloheximide; cell reporter, cycloheximide protein synthesis inhibition counterscreen; max response, %; 12% of 300,000 active; AID 2314; in the data active = max response mostly above about 13%, no sharp cut-off; inactive = mostly below about 14%; also: read at 38.3 µM for the half of the compounds with a filed dose
# LASV entry inh = Lassa virus entry inhibition; Lassa virus pseudotype entry inhibition, cell reporter; Potency, µM (highest dose often 37.9 µM), most hits filed as inhibitors; 1.2% of 300,000 active; AID 540256; calls by dose curve; tested in HEK293 cells; also: nearly all actives have a fitted effect of over 50% in size
# Numbers stand for hits; 0 = inactive; ? = inconclusive; - = not tested or not shown. Compounds with a hit are over-represented: about 12% of the library has one in this group of screens.
SMILES,Marburg entry inh,Shiga toxin inh,CHX counter,LASV entry inh
CCOc1ccc(C(=O)C(C)OC(=O)Cn2c(C)csc2=O)cc1 (centres undefined),?,-,-,0
Cc1nn(-c2ccccc2)c(Cl)c1/C=N/NC(=O)c1ccn[nH]1,-,0,21.2,-
COC(=O)c1ccc(CNC(=O)c2ccc3c(c2)OCCO3)cc1,0,0,19,?
FC(F)(F)c1ccccc1-c1nc(-c2ccncc2)no1,?,47,40,0
c1ccc(C2=Nn3c(nnc3-c3cc(-c4ccccc4)n[nH]3)SC2)cc1,?,0,0,15.8µM
CCC(=O)Nc1cc(-c2cc3ccccc3oc2=O)ccc1OC,0,0,0,0
Cc1ccc(S(=O)(=O)CC(=O)N2CCN(c3nc4c(F)cccc4s3)CC2)cc1,-,-,-,0
Oc1ccc(Br)cc1Cn1nnc2ccccc21,-,0,0,-
CCOc1ccc2nc(-c3ccccc3)[nH]c2c1,?,71,35,?
N#C/C(=C/c1ccccc1)c1nn(CCO)c(N)c1C#N,0,27,27,0
O=S1(=O)N=C(Nc2ccc(N3CCOCC3)cc2)c2ccccc21,0,0,0,0
Cc1ccccc1OCC(=O)N/N=C/c1ccccn1,0,35.1,0,0
CC(C)CCNC(=O)C(=O)NCC1OCCCN1S(=O)(=O)c1cccs1 (centres undefined),-,0,0,-
COc1ccc2c(CC(=O)Nc3ccc(OC)nc3)coc2c1,?,0,0,0
Cc1ccc(C(C(=O)NC2CCCC2)N(CCCO)C(=O)Cn2nnc(-c3ccc(C)o3)n2)cc1 (centres undefined),0,0,0,?
CCCn1nnc(NC(=O)c2ccc(F)cc2)n1,0,57,48,?
NNC(=O)CCn1nnc2ccccc21,0,0,0,0
CCOC(=O)c1ccc[n+](CC(=O)c2ccc(NC(=O)c3ccccc3)cc2)c1,-,0,0,-
COc1cccc(C(=O)N/N=C/C(Br)=C/c2ccccc2)c1,?,114,52,0
COc1ccc(N=Nc2c(O)[nH]c(=S)[nH]c2=O)cc1,?,110,31,-
COC(=O)c1sccc1-c1ccc(C(=O)Nc2cccc(Cl)c2)o1,0,51.2,0,0
O=C(c1ccccc1)C(CCC(CN1CCOCC1)C(=O)c1ccccc1)CN1CCOCC1 (centres undefined),?,0,0,14µM
CN(C)c1ccc(/C=N/c2cc(-c3ccccc3)nn2-c2ccccc2)cc1,0,57,39,0
CCCCNC(=O)C1CCN(Cc2ccc(OCc3ccccc3)cc2)CC1,?,62.7,25.9,?
CC(NC(N)=O)C(=O)OCC(=O)c1ccc(-c2ccccc2)cc1 (centres undefined),-,43,36,-
SMILES,Marburg entry inh,Shiga toxin inh,CHX counter,LASV entry inh
FC(F)(F)c1ccc(-c2nc(-c3ccccc3)oc2NCc2ccccc2)cc1,0,-,-,0
CCOc1ccc(C(=O)Nc2nnc(C)s2)cc1OCC,0,0,0,0
O=C(NCc1ccco1)c1cc2nc(C3CC3)cc(C(F)(F)F)n2n1,0,0,0,3.5µM
O=C(COC(=O)c1cc(S(=O)(=O)NCc2ccccc2)ccc1O)c1cc2ccccc2o1,-,0,0,-
O=C(NNc1c(F)c(F)cc(F)c1F)c1cc2ccccc2oc1=O,0,111.9,50.3,0
O=c1oc2ccccc2cc1-c1csc(Nc2nc3ccc(F)cc3s2)n1,0,0,0,0
CC(=O)Nc1ccc2nc3c(=O)[nH]c(=O)[nH]c3nc2c1,0,0,0,0
C=CC[C@H]1CC(Cc2ccccc2)=C[C@H](CC=C)N1,?,0,0,0
COc1cccc(NC(=O)CSC2=C(C#N)[C@H](c3ccco3)C3=C(CCCC3=O)N2)c1,0,-,-,-
O=C(NCc1ccc(F)cc1)C(c1cccnc1)N(C(=O)c1csnn1)c1ccccc1 (centres undefined),0,0,0,0
Cc1sc2ncnc(N3CCC(C(=O)N(C)CC(=O)Nc4ccccc4Cl)CC3)c2c1C,?,0,0,10µM
C[n+]1cc[nH]c1SCC(=O)c1ccc(Cl)cc1,?,0,31.1,?
CC12CCC(C(=O)Nc3ccc4c(c3)OCCO4)(OC1=O)C2(C)C (centres undefined),0,94.5,46.7,?
CC(Oc1ccc(Br)cc1)C(=O)NC1CCN(Cc2ccccc2)CC1 (centres undefined),13µM,-,-,0
O=C(Nc1ccccc1)C1Cc2ccccc2CN1C(=O)c1ccco1 (centres undefined),0,0,57,0
COc1cc(OC)c(/C=N/N2CCN(c3ccccc3OC)CC2)c(OC)c1,-,65,24,-
COc1ccc(C(O)(c2ccccc2OC)C(CN2CCOCC2)c2ccccc2)cc1 (centres undefined),11µM,0,0,-
COC(=O)c1ccc2nc(NC(=O)C(C)(C)C)sc2c1,?,0,0,1.1µM
COc1ccc(OCC(=O)N/N=C2\CCc3ccccc32)cc1,0,0,0,0
Cc1cccc(NC(=O)c2cnc3ccccn3c2=O)c1,-,22,31,-
COc1cccc(-c2nc(NCc3cccnc3)c3ccccc3n2)c1O,?,0,19,0
COc1ccc2cc(C(=O)Nc3ccc(S(N)(=O)=O)cc3)sc(=O)c2c1OC,?,0,0,0
CCOC(=O)Cc1nnc(Nc2ccc(C)cc2C)c2ccccc12,0,0,0,0
O=C(Cc1ccccc1)NN=Cc1ccccc1,0,-,-,0
CN(C)c1ccc(-c2noc(-c3ccccc3O)n2)cc1,?,126,47,5.8µM
SMILES,Marburg entry inh,Shiga toxin inh,CHX counter,LASV entry inh
COc1ccc2c(c1[N+](=O)[O-])CCC/C2=N/OC(=O)c1cccc2ccccc12,0,0,0,0
COc1ccc(-c2nc(N)n(C(=O)c3ccco3)n2)cc1,0,0,0,0
CCC(=O)N(C)CCc1cc2c(c(OC)c1/C=N/NC(=O)[C@H]1C[C@@H]1c1ccccc1)OCO2,0,0,0,?
O=C1C2C3c4ccccc4C(c4ccccc43)C2C(=O)N1c1nc(-c2ccccc2)cs1 (centres undefined),?,0,0,?
CCCNC(=O)c1ccc2c(c1)ncn2-c1ccccc1OC,0,0,12,0
CCOC(=O)C1(C(=O)OCC)Cc2ccc(C(C)=O)cc2C1,0,-,-,?
O=C(Nc1cc(C(F)(F)F)ccc1Cl)C(Sc1n[nH]c(=O)[nH]c1=O)c1ccccc1 (centres undefined),?,0,0,0
COc1ccc2c(c1OC)C(=O)OC2Nc1nc(-c2ccc(-c3ccccc3)cc2)cs1 (centres undefined),0,121,80,?
Cc1ccc(C(=O)NCC(=O)OCc2csc(-c3ccccc3)n2)cc1,0,70,36,0
COC(=O)C(NS(=O)(=O)CCl)C(C)C (centres undefined),-,0,0,-
Cc1nnc(N2CCCC(C(=O)Nc3cccc(C(F)(F)F)c3)C2)c2nn(-c3ccccc3)c(C)c12 (centres undefined),-,-,-,0
CC(C)c1ccc(C(=O)NCCCN2CCN(CCCNC(=O)c3ccc(C(C)C)cc3)CC2)cc1,?,0,0,11µM
C/C(CC(=O)Nc1ccc(F)cc1)=N\NC(=O)c1ccccn1,0,0,0,?
CC(=O)Nc1ccc(-c2cc3ccccc3o2)cc1,?,105,43,0
Cc1ccc(NC(=O)Cn2nnc3ccccc3c2=O)cc1C,0,0,0,0
Nc1cccc(CCc2nc3cc4ccccc4cc3[nH]2)c1,?,36,22,?
O=C(NCCCCc1ccccc1)Nc1cccc(F)c1,0,48,47,?
CCOC(=O)N/N=C1\C[C@@H](O)[C@@H](O)[C@@H]2[C@@H]3C(=O)N(Cc4ccc5c(c4)OCO5)C(=O)[C@@H]3CC[C@H]12,0,-,-,-
c1cncc(CNc2nc(-c3cccnc3)nc3ccccc23)c1,0,0,0,?
Cc1cnc(C(=O)OCC(=O)N(Cc2ccccc2)C(C)(C)C)cn1,?,-,-,0
